Bioassay records: PubChem BioAssay, several laboratories
Compounds with a hit are over-represented: about 2.8% of the library has one in this group of screens.
FXN GAA850 act – FXN promoter activators, primary screen, cell-based, luciferase luminescence, HEK293 lucGAA850. HEK293 lucGAA850 FXN promoter luciferase reporter, 24 h; percent of 10 µM SAHA response. activation, % at 6 µM. hit rate 0.56% among 360,000. AID 540364, 2011;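 active = activation above the average of all compounds screened plus 3 SD, cutoff fixed separately per campaign, cut at about 7.5% in these data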;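 note: 0% = DMSO wells and 100% = 10 µM SAHA wells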
Wnt bcat act – Wnt/beta-catenin pathway activators, primary screen, cell-based, plate reader, single point; Wnt/beta-catenin reporter cell assay, activator; hit rate 1.2% among 300,000; AID 743398, 2014; activation, % at 9.35 µM; in the data active = activation above about 30%, passing the limit was not always enough; inconclusive = no clear call, values can overlap the other calls;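 note: 0% = neutral control wells and 100% = positive control wells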
MITF act – activators of MITF-driven TRPM1 promoter reporter, primary screen, cell-based, SK-MEL-5, luciferase, single point | activation, % at 12.5 µM | hit rate 0.75% among 300,000 | SK-MEL-5 TRPM1-promoter luciferase, 24 h; % of positive control, neutral wells = 0;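 active = mean activation of at least 80% with every replicate also reaching 80%; inconclusive = mean reaches 80% but some replicate falls short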;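 note: 0% = neutral control wells and 100% = parthenolide positive control wells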
esBAF inh – Bmi1 luciferase reporter increase in mESCs, primary screen, esBAF inhibitor project, mouse ES cells, Bmi1 luciferase knock-in, single point | 24 h; 100% = twice the neutral-well signal | reporter increase, % at 12.5 µM | hit rate 2% among 350,000; in the data active = activation above about 40%; inconclusive = no clear call, values can overlap the other calls;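 note: 0% = median of the plate's neutral control wells and 100% = double that signal; a rise in the Bmi1 reporter signal indicates esBAF inhibition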
* hit, by the source's call; ? = inconclusive; . = no result shown.

SMILES	FXN GAA850 act	Wnt bcat act	MITF act	esBAF inh
Cc1ccc(F)cc1NC(=O)CCc1c(C)nn(-c2ccc(N3CCCCC3)nn2)c1C	1.6	8.3	48.0	65.0*
COC(=O)c1c(-c2ccccc2)c[nH]c1C	4.7	24.1	59.3	51.4*
O=C(Nc1ccc(F)cc1)c1ccc2nsnc2c1	4.6	39.2*	77.5	?
COc1cccc(/C=N/NC(=O)Cn2ccnc2C)c1	1.3	-2.1	-3.4	.
O=C(O)C[C@@H]1CC[C@H](NC(=O)c2ccccc2F)[C@H](CO)O1	.	.	.	3.0
C[C@H]1CN([C@@H](C)CO)S(=O)(=O)c2ccc(-c3cccc(C(=O)N(C)C)c3)cc2O[C@@H]1CN(C)C(=O)Cc1ccccn1	.	.	.	-3.4
O=C(Nc1cccnc1Cl)c1cc2c(s1)-c1ccccc1OC2	0.4	0.2	48.8	46.0*
C[C@@H]1CCCCO[C@@H](CN(C)S(=O)(=O)c2ccccc2)[C@@H](C)CN([C@@H](C)CO)C(=O)c2cc(NC(=O)CCCN(C)C)ccc2O1	.	.	.	-5.9
c1ccc(-c2cc(N3CCCCC3)ncn2)cc1	2.1	-1.0	85.7*	44.4*
CCCCc1n[nH]c2c1/C(=N/O)CC(c1ccccc1)C2 (centres undefined)	1.1	7.4	22.5	36.5
C[C@H]1CN([C@@H](C)CO)C(=O)Cc2cc(NC(=O)CCCCCC(=O)Nc3ccccc3N)ccc2O[C@H]1CN(C)CC1CCCCC1	.	.	.	-27.2
CCC(=O)Nc1ccc(NC(=O)c2ccco2)c(OC)c1	3.6	41.3*	56.6	23.2
O=C(Nc1ccc2c(c1)OCCO2)c1oc2ccccc2c1NC(=O)C1CC1	4.5	4.9	1.1	.
COC(=O)C(C)N1C(=O)S/C(=C\c2ccc(-c3ccc(C(=O)O)cc3C)o2)C1=O (centres undefined)	3.3	7.3	36.0	71.0*
CSc1ncc(C(=O)Nc2ccc(C(C)=O)cc2)c(C)n1	4.5	6.9	56.9	52.1*
CO[C@H]1CN(C)C(=O)c2cc(NC(=O)C3CC3)ccc2OC[C@@H](C)N(C(=O)c2ccccc2)C[C@@H]1C	.	.	.	1.4
O=C(COC(=O)c1cccnc1Cl)Nc1ccc2c(c1)OCO2	-0.5	0.9	-6.3	2.8
CCOC(=O)c1cnc2cc(-c3ccc(Cl)cc3)nn2c1N	2.9	21.0	149.3*	67.5*
CCOC(=O)c1ccc2[nH]c(C)c(C)c2c1	5.1	.	36.4	58.5*
O=c1c2ccccc2nc2c3ccccc3c(NCc3ccccn3)nn12	1.1	48.9*	16.5	.
C[C@@H]1CCCCO[C@H](CN(C)C(=O)CCC(F)(F)F)[C@H](C)CN([C@@H](C)CO)C(=O)c2cc(NS(=O)(=O)c3ccc(F)cc3)ccc2O1	.	.	.	5.1
O=C(N/N=C/c1cn(-c2ccccc2)nc1-c1cc2ccccc2o1)c1ccncc1	1.5	.	36.6	.
Cc1cc(N(CCO)CCO)ccc1N=Nc1cc(F)ccc1F	6.4	-2.3	69.3	59.3*
COCC(=O)N(C)C[C@H]1Oc2cc(C#CC(C)(C)O)ccc2S(=O)(=O)N([C@H](C)CO)C[C@H]1C	.	.	.	2.8
Cc1c(C(=O)NCc2ccccn2)oc2ccccc12	4.7	.	44.3	35.7
SMILES	FXN GAA850 act	Wnt bcat act	MITF act	esBAF inh
O=C(Nc1ccc(F)cc1)c1cccc(C(=O)Nc2ccc(F)cc2)c1	-0.8	-1.0	0.5	11.3
c1cncc(CSc2ccc(-c3ccc4c(c3)OCO4)nn2)c1	2.7	31.7*	68.8	49.1*
COc1ccc(N/C=C\C(=O)c2ccc3ccccc3c2)cc1	0.9	9.9	.	42.6*
O=C(Nc1ccn(Cc2ccc(Cl)cc2)n1)c1ccccc1	5.1	35.5*	?	56.4*
N#Cc1cc2cc3c(cc2nc1SCC(=O)N1CCCC1)OCCO3	5.0	.	87.1*	21.6
Cc1ccc(NC(=O)c2ccc(C(C)(C)C)cc2)cc1[N+](=O)[O-]	3.6	.	120.9*	.
COC(=O)C(=CC(=CN(C)C)C=C(C(=O)OC)C(=O)OC)C(=O)OC	-1.4	38.2*	8.2	-6.2
S=C(NCCc1ccccc1)Nc1cnc2ccccc2c1	5.4	14.9	65.7	44.3*
O=C1OC(c2ccc(Br)cc2)=N/C1=C\N1CCCCC1	3.9	8.6	123.9*	52.7*
COC(=O)c1c(C)[nH]c(C=O)c1-c1ccccc1	4.9	13.8	.	.
CCCN(C)C[C@@H]1Oc2cc(C#CC3CCCCC3)ccc2S(=O)(=O)N([C@@H](C)CO)C[C@H]1C	.	.	.	-1.2
CNC(=O)c1c(Cl)cnn1-c1ccc(C)cc1	4.9	11.8	56.4	.
COc1ccc(NC(=O)c2oc3ccccc3c2NC(=O)C2CC2)cc1OC	2.0	1.0	17.5	12.9
N#Cc1nc(-c2ccc(Cl)cc2)oc1NCCc1ccccn1	4.8	36.3*	27.3	24.0
